The text below walks through data of PubChem BioAssay (NCI).

Compounds without any hit were thinned out: in the full panel of roughly 83,000, 20% have a hit.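 48-hour exposure, single concentration, 96-well plates; percent growth endpoint where 0 means no net growth. Active: below 10.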 Unmarked numbers belong to inactive results. Calls of active or inactive are those of the source.

The subject of the assay is HL-60(TB) leukemia. Put plainly: NCI-60 one-dose screen, 48 h (100 = growth as untreated, 0 = no growth, -100 = all killed). To be noted: 10 µM unless noted.
In the case of `Clc1ncn[nH]1`, the growth is 103%.
Next, `Cc1ccc(/C=C(\C#N)n2nc3cccc(F)c3n2)cc1`: 86.6%; `CN1CCN(c2nc(-c3csc(-c4cccs4)n3)cc3ccccc23)CC1`: 34.4%.
With `CSc1ccc(-c2ccccc(=O)c2O)cc1` the figure was -40.1% (active); with `CCc1ccc(Cc2cnc(NC(=O)c3cc(C)oc3C)s2)cc1`, -21.3% (active).
Next, `CCCCCCCCCOc1c(OC)cc(C2CC(=O)Nc3c2c(C)nn3-c2nc3ccccc3[nH]2)cc1OC` (stereo not given): 9.26% (active); `CCC(C)(C)c1ccc(OCCCCCCN2CCN(c3ccc(C)c(Cl)c3)CC2)cc1`: 84.5%.
Regarding `C=C1CC2(OC1=O)C(=O)N(CCCN1C(=O)C3(CC(=C)C(=O)O3)c3ccccc31)c1ccccc12` (stereo not given), the growth is -26.5% (active).
Turning to `Cc1nn(-c2ccc(F)cc2)c2ncnc(Nc3ccc(NC(=O)Nc4ccc(Cl)c(C(F)(F)F)c4)cc3)c12`, the growth is 13.2%.
With `N/C(=N\c1nc2ccccc2s1)NC(=O)Nc1cccc(Cl)c1` the figure was 3.43% (active); with `O=C(Nc1nc(-c2ccccc2)cs1)c1cc(-c2ccc(Br)cc2)nc2ccccc12`, 31.5%; with `N#CC1=C(N)Oc2c(ccc3cccnc23)C1c1ccccc1` (stereo not given), 13.3%.
`COc1cc(-c2nccc3[nH]c(-c4cccc5[nH]ccc45)nc23)cc(OC)c1OC`: the growth was -41.1% (active).
As for `COC(=O)c1c(NC(=O)CSc2nnnn2-c2ccc(OC)cc2)sc(C)c1C`, the growth is -6.74% (active).
Next, `Cc1ccc(C(=O)Nc2ccc(CN3CCN(C)CC3)c(C(F)(F)F)c2)cc1C#Cc1cncc2ncccc12`: -65.1% (active); `O=C1CC(SC(=S)C2CCCC2=O)C(=O)N1` (stereo not given): 97%.
Regarding `Cc1ccc(C)c2c1SC1=NNC(Oc3ccc(Cl)cc3)=C(C#N)C(=N)N12`, the growth was 122%.
Next, `Cc1ccc(C(=O)NCCCNc2nccc(-n3ccc4cccnc43)n2)cc1`: 105%.
For `Cc1nn(C)c2ncnc(Nc3ccccc3Br)c12`, the growth is 94.3%.
Next, `COC(=O)c1cnc2c(c1)Oc1ccccc1-c1ccnn1-2`: 98.3%.
Next, `O=C1NC(=Nc2ccc(S(=O)(=O)Nc3nccs3)cc2)S/C1=C\c1coc2ccccc2c1=O`: 107%; `Cc1nccc2c3ccc(OCc4cn(-c5ccc(Cl)cc5)nn4)cc3n(CC(C)C)c12`: -49.4% (active).
Next, `c1ccc2c(-c3cnn4cc(-c5ccc(N6CCNCC6)cc5)cnc34)ccnc2c1`: -55.7% (active); `COc1ccc(OC)c(Nc2nc3nonc3nc2Nc2cc(OC)ccc2OC)c1`: 103%; `CCCCCCCCCCCCCCCCCCNCc1ccc(Cl)cc1`: -65.8% (active).
With `CC12O[C@H](C[C@@H](O)[C@H]1O)n1c3ccccc3c3c4c(c5c6ccccc6n2c5c31)C(=O)N(CCCN)C4=O`, the growth was 4.62% (active).
`COc1cc(N)c2nccc(C)c2c1OC`: the growth was 96.2%.
With `C=C1CCC2C3(C)COC(c4ccccc4)OC3CCC2(C)C1C/C=C1/C(=O)OCC1OC(C)=O` (stereo not given) the figure was 56%.
Next, `CC(C)NC[C@@H](C(=O)N1CCN(c2ncnc3c2[C@H](C)C[C@H]3O)CC1)c1ccc(Cl)cc1`: 82%; `CN(C)C(=S)N/N=C\C=N/NC(=S)N(C)C`: -23% (active); `COc1ccc(-c2cc3c(C)nc(N)nc3n(C3CCC(OCCO)CC3)c2=O)cn1` (stereo not given): 28.4%.
Next, `CN1CCN(C(=S)S)CC1`: 111%.
Turning to `C[PH+](c1nc2ccccc2nc1[PH+](C)C(C)(C)C)C(C)(C)C.C[PH+](c1nc2ccccc2nc1[PH+](C)C(C)(C)C)C(C)(C)C.[Au+].[Cl-]` (stereo not given), the growth is 12%.
With `CC/C(Cc1ccccc1)=C(\c1ccc(OCCN2CCCCCC2)cc1)c1ccc(OC(=O)NCc2ccccc2)cc1` the figure was 37%; with `Fc1ccc(Nc2nc(Nc3ccc(-c4nc5ccccc5[nH]4)cc3)nc(N3CCCC3)n2)cc1`, 5.97% (active); with `CCOC(=O)c1ccc(Nc2ccnc(SCC(=O)c3ccc(C#N)cc3)n2)cc1`, 75.6%.
With `CCC(C)(C)c1ccc(Nc2ccc(Nc3ccc(C(C)(C)CC)cc3)cc2)cc1` the figure was 47.5%.
With `C=C1C(=O)O[C@H]2[C@H]1CC/C(Cn1cc(-c3ccc(N)cc3)nn1)=C\CC[C@@]1(C)O[C@@H]21` the figure was -27.9% (active).
As for `CN(C)CC(C)(C)C(=O)/C=C/c1ccccc1`, the growth was -15.3% [25 µM] (active).
With `CC(C)(C)[Si](C)(C)OCC1OC(n2cnc3c(N)ncnc32)CC1OS(C)(=O)=O` (stereo not given) the figure was 104%.
